39 compounds from PubChem BioAssay AID1014 (NMMLSC, 2008) can be followed below.

Each structure is given as a SMILES string. The source made the active and inactive calls. Rule as the data show it: active = inhibition of mean fluorescence above about 33%; inactive = the rest.

The nature of this assay: quorum sensing inhibitors in bacterial reporter, SAR follow-up, flow cytometry, SAR analogs (AID 1014).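 Also: Staphylococcus aureus RN6390 with RNAIII-GFP reporter stimulated by AIP; bacteria incubated with compound for 3 hours at 37 °C.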 The conditions noted are these: at 20 µM, stronger effect = higher value; inhibition of percent positive cells: flow cytometry fluorescence, measured here: percent reporter-positive cells. Background: In flow cytometry, cells or beads pass a laser one at a time.

Regarding `O=C(O)c1cc([N+](=O)[O-])cc([N+](=O)[O-])c1Nc1ccc(Cl)cc1`, the inhibition of mean fluorescence was -16.3% (inactive) and the inhibition of percent positive cells worked out at 0.2%.

Regarding `O=C(NCC(c1cccnc1)N1CCN(c2ccc(F)cc2)CC1)C1CC1` (stereo not drawn), the inhibition of mean fluorescence is -43% (inactive) and the inhibition of percent positive cells was found to be 0.1%.

Turning to `COc1cccc(-n2cc(C(=O)N=C3NC(=O)CS3)c3ccccc3c2=O)c1`, the inhibition of mean fluorescence is -5.7% (inactive) and the inhibition of percent positive cells came to 0%.

With `Cc1ccc(C)c(S(=O)(=O)c2n[nH]n3c2nc(=O)c2sccc23)c1`, the inhibition of mean fluorescence was 35.2% (active) and the inhibition of percent positive cells stood at 0%.

Turning to `Cc1cc(C)nc(Nc2ccccc2C(=O)O)n1`, the inhibition of mean fluorescence was 22.7% (inactive) and the inhibition of percent positive cells was -0.8%.

As for `CC1CCN(c2c(NCC3CCC(C(=O)NCc4ccc5c(c4)OCO5)CC3)c(=O)c2=O)CC1` (stereo not drawn), the inhibition of mean fluorescence is -24.3% (inactive) and the inhibition of percent positive cells is -0.6%.

As for `CC1CCN(C(C(=O)Nc2ccc3c(c2)OCO3)c2ccccc2)CC1` (stereo not drawn), the inhibition of mean fluorescence was 32.4% (active) and the inhibition of percent positive cells is -0.7%.

For `CC1CC(C)CN(C(C(=O)Nc2ccc(C(C)C)cc2)c2ccc3c(c2)OCO3)C1` (stereo not drawn), the inhibition of mean fluorescence was 19.3% (inactive) and the inhibition of percent positive cells was -1.5%.

For the compound `COc1ccc(C(=O)NCC(c2cccnc2)N2CCN(c3ccc(F)cc3)CC2)cc1` (stereo not drawn), the inhibition of mean fluorescence is -13.4% (inactive) and the inhibition of percent positive cells was -0.3%.

As to `CCOC(=O)C1CCN(C(C(=O)Nc2ccc3c(c2)OCO3)c2ccccc2)CC1` (stereo not drawn), the inhibition of mean fluorescence is -1% (inactive) and the inhibition of percent positive cells is -0.4%.

In the case of `COc1ccc(Nc2nc3c(S(=O)(=O)c4ccc(C(C)(C)C)cc4)nnn3c3ccccc23)cc1`, the inhibition of mean fluorescence was -16.7% (inactive) and the inhibition of percent positive cells was -0.8%.

For the compound `CC(C)c1ccc(NC(=O)C(c2ccc3c(c2)OCO3)N2CCOCC2)cc1` (stereo not drawn), the inhibition of mean fluorescence is 2.7% (inactive) and the inhibition of percent positive cells is -0.1%.

Regarding `CSCCC(NC(=O)c1ccccc1)C(=O)OCC(=O)Nc1sc2c(c1C#N)CCCC2` (stereo not drawn), the inhibition of mean fluorescence was 40.6% (active) and the inhibition of percent positive cells is -0.2%.

As for `COc1c(F)c(F)c(C(=O)O)c(Nc2ccc(C)cc2C)c1F`, the inhibition of mean fluorescence is 67.8% (active) and the inhibition of percent positive cells turned out to be 13.3%.

In the case of `Cc1oc2ccc(O)cc2c1C(=O)O`, the inhibition of mean fluorescence was -20.2% (inactive) and the inhibition of percent positive cells was -0.5%.

As to `Cc1ccc(Nc2nc3c(S(=O)(=O)c4ccc(C(C)(C)C)cc4)nnn3c3ccccc23)cc1`, the inhibition of mean fluorescence is -38.2% (inactive) and the inhibition of percent positive cells was -1%.

Regarding `O=C(NCC(c1cccnc1)N1CCN(c2ccccc2F)CC1)c1ccccc1F` (stereo not drawn), the inhibition of mean fluorescence is -1.3% (inactive) and the inhibition of percent positive cells is -0.4%.

As for `Cc1nnc(N2CCC(C(=O)Nc3ccc4c(c3)OCCO4)CC2)c2nn(-c3ccccc3)c(C)c12`, the inhibition of mean fluorescence is -7.3% (inactive) and the inhibition of percent positive cells amounted to 0%.

`CC(C)c1ccc(NC(=O)C(c2ccc3c(c2)OCO3)N2CCN(C(=O)c3ccco3)CC2)cc1` (stereo not drawn): the inhibition of mean fluorescence is -33.9% (inactive) and the inhibition of percent positive cells was -1.4%.

On to `O=CN1CCN(C(C(=O)NC2CCCC2)c2cc3c(cc2[N+](=O)[O-])OCO3)CC1` (stereo not drawn), for which the inhibition of mean fluorescence is -8.7% (inactive) and the inhibition of percent positive cells is -0.6%.

Turning to `CCOc1ccc(Nc2nc3c(S(=O)(=O)c4ccc(Br)cc4)nnn3c3ccccc23)cc1`, the inhibition of mean fluorescence is -22.8% (inactive) and the inhibition of percent positive cells was -0.3%.

For the compound `COc1c(F)c(F)c(C(=O)O)c(Nc2cccc(C)c2)c1F`, the inhibition of mean fluorescence is -11.5% (inactive) and the inhibition of percent positive cells is -1.3%.

Take `Cc1cc(C)nc(Nc2ccc(Br)cc2C(=O)O)n1`: the inhibition of mean fluorescence is 17.1% (inactive) and the inhibition of percent positive cells was 0.6%.

Regarding `CC(=O)c1ccc(Nc2nc3c(S(=O)(=O)c4ccccc4)nnn3c3ccccc23)cc1`, the inhibition of mean fluorescence is 11.9% (inactive) and the inhibition of percent positive cells was 0.1%.

Consider `COc1ccc(Nc2nc3c(S(=O)(=O)c4ccc(C)cc4)nnn3c3ccsc23)cc1`, for which the inhibition of mean fluorescence is -6.2% (inactive) and the inhibition of percent positive cells is -0.3%.

With `Cc1ccc(C)c(Nc2c(F)c(F)c(F)c(F)c2C(=O)O)c1`, the inhibition of mean fluorescence was 2.3% (inactive) and the inhibition of percent positive cells is -1.9%.

In the case of `COc1ccc(N2CCN(C(CNC(=O)c3ccccc3F)c3cccnc3)CC2)cc1` (stereo not drawn), the inhibition of mean fluorescence is -65.6% (inactive) and the inhibition of percent positive cells is -1.1%.

For `CC1CCN(CC2CCN(C(=O)Nc3ccc4c(c3)OCCO4)CC2)CC1`, the inhibition of mean fluorescence is -3.7% (inactive) and the inhibition of percent positive cells came out at 0%.

Take `Cc1cc(Nc2ccccc2C(=O)O)n2ncnc2n1`: the inhibition of mean fluorescence was -29.1% (inactive) and the inhibition of percent positive cells is -0.3%.

For `O=C(NCC(c1cccnc1)N1CCN(c2ccccc2F)CC1)C1CCCCC1` (stereo not drawn), the inhibition of mean fluorescence was -12.9% (inactive) and the inhibition of percent positive cells was -0.1%.

As for `CCc1ccc(S(=O)(=O)c2n[nH]n3c2nc(=O)c2ccccc23)cc1`, the inhibition of mean fluorescence was 87.7% (active) and the inhibition of percent positive cells is 53.5%.

Consider `CCc1ccc(Nc2nc3c(S(=O)(=O)c4ccc(C)cc4)nnn3c3ccccc23)cc1`, for which the inhibition of mean fluorescence was 19.1% (inactive) and the inhibition of percent positive cells was -1.1%.

`Cc1ccc(Nc2c(F)c(F)c(F)c(F)c2C(=O)O)c(C)c1`: the inhibition of mean fluorescence was 4.2% (inactive) and the inhibition of percent positive cells is -2.3%.

As to `O=C(O)c1ccccc1Nc1ccnc(N2CCOCC2)n1`, the inhibition of mean fluorescence is 5.6% (inactive) and the inhibition of percent positive cells stood at 0%.

For the compound `COc1ccc(CC(=O)Nc2oc(-c3ccccc3)c(-c3ccccc3)c2C#N)cc1OC`, the inhibition of mean fluorescence was 20% (inactive) and the inhibition of percent positive cells was -0.5%.

Take `O=C(NCC(c1cccnc1)N1CCN(c2ccc(F)cc2)CC1)c1cccc(Cl)c1` (stereo not drawn): the inhibition of mean fluorescence was -11.7% (inactive) and the inhibition of percent positive cells was -0.1%.

For the compound `COc1ccc(NC(=O)C(c2cc3c(cc2[N+](=O)[O-])OCO3)N2CC(C)CC(C)C2)cc1` (stereo not drawn), the inhibition of mean fluorescence was 49.3% (active) and the inhibition of percent positive cells was 0.5%.

`CCCCc1oc2ccccc2c1C(=O)c1ccc(O)cc1`: the inhibition of mean fluorescence was 84.9% (active) and the inhibition of percent positive cells came out at 43.2%.

As to `CC(=O)c1c(C)oc2ccc(O)cc12`, the inhibition of mean fluorescence is -5.9% (inactive) and the inhibition of percent positive cells is -1.1%.
